# TRPM1 prom inh – inhibitors of MITF-driven TRPM1 promoter in melanoma cells. hit rate 0.83% among 330,000. SK-MEL-5 TRPM1 promoter luciferase, 24 h. inhibition, % at 12.5 µM;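 active means mean inhibition across replicates of 60% or more, whatever share of single replicates reaches that level; inconclusive means some that reach 60%, reason not given; inactive means mean inhibition across replicates below 60%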
# EBV LMP1 NFkB – Epstein-Barr LMP1 NF-kappaB reporter inhibition. inhibition, % at 12.5 µM. hit rate 0.69% among 350,000. AID 504558. LMP1-induced NF-kappaB luciferase reporter cells, luminescence; in the data active means inhibition above about 41%; inconclusive means no clear call, values can overlap the other calls
# EWS-Fli inh – EWS/Fli transcriptional activity inhibition; A673 NR0B1-luciferase reporter, viability-normalised; inhibition, % at 12.6 µM; hit rate 0.67% among 350,000;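 active means mean inhibition of at least 50% after viability correction, with every replicate also passing that limit; inconclusive means mean reaches 50% but only one of two replicates passes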;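 further: firefly luciferase signal divided by Alamar Blue viability fluorescence both relative to DMSO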
# Shn3 3UTR inh – inhibitors of Schnurri-3 3'UTR reporter in osteoblasts; Clone20 osteoblast Shn3 3'UTR firefly luciferase, 24 h; inhibition, % at 12.5 µM; hit rate 0.52% among 360,000; AID 588674;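 active means mean inhibition of at least 75% with every replicate also reaching 75%; inconclusive means mean inhibition at least 75% but some replicate below; inactive means mean inhibition below 75%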
# LGR2 antag – blocks bursicon-induced cAMP signaling via Drosophila LGR2; HEK293 LGR2, CRE-luciferase, bursicon-stimulated, 4 h; inhibition, % at 9.99 µM; hit rate 0.35% among 380,000; AID 720647;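 active means drop in luminescence signal, shown as inhibition above about 50% in the replicate tests, limit read from the data, passing the limit was not always enough; inconclusive means probably only some replicates passing the limit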;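 further: agonist challenge used bursicon conditioned medium at about half maximal strength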
# PAX8 reporter – PAX8 transcriptional activity inhibition; RMG-I TPO-luciferase reporter, SteadyGlo, 24 h; inhibition, % at 12.6 µM; hit rate 1.2% among 360,000;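 active means mean replicate inhibition at least 60% with every replicate also reaching 60%; inconclusive means only one of the two criteria is met; inactive means mean below 60% and not all replicates reaching 60%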;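 further: luciferase light reporting Pax8 driven TPO promoter activity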
# Hits are given with their value; . = inactive; ? = inconclusive; / = no result shown. Hits are enriched below; roughly 2.2% of the tested compounds scored in any of these assays.
SMILES,TRPM1 prom inh,EBV LMP1 NFkB,EWS-Fli inh,Shn3 3UTR inh,LGR2 antag,PAX8 reporter
O=C(CSc1ncccc1-c1nc2ccccc2[nH]1)N1CCc2ccccc21,.,.,.,.,.,90
CCNC(=O)[C@H]1[C@H](CO)[C@H]2Cn3c(ccc(-c4ccccc4)c3=O)[C@H]2N1C(=O)C1CCCC1,/,/,.,/,.,.
Cc1ccc(C(=O)c2cc([N+](=O)[O-])ccc2N2CCCCC2)c(C)c1,.,.,.,.,.,89
COc1ccc(-c2cnc3c(c2)C(=O)N([C@@H](C)CO)C[C@@H](C)[C@@H](CN(C)S(=O)(=O)c2ccc(OC)cc2)O3)cc1,/,/,.,/,.,/
C[C@H](CO)N1C[C@H](C)[C@H](CN(C)S(C)(=O)=O)Oc2ccc(N(C)C)cc2CC1=O,/,/,.,/,.,.
CC(C)CNC(=O)[C@@H]1c2ccccc2C(=O)N(CC23CC4CC(CC(C4)C2)C3)[C@H]1c1ccc(CO)cc1,/,/,.,/,/,.
Cn1cnnc1SCC(=O)Nc1ccc(S(=O)(=O)N2CCCC2)cc1,.,.,.,.,.,/
COc1ccc(CCC(=O)Nc2ccc(C)c([N+](=O)[O-])c2)cc1,.,62,.,.,/,.
C[C@@H]1CN([C@H](C)CO)C(=O)c2cc(NS(=O)(=O)c3ccc(F)cc3)ccc2O[C@@H](C)CCCCO[C@H]1CN(C)Cc1ccccc1,/,/,.,/,.,77
COc1ccccc1C(=O)Nc1nc2ccccc2s1,81,85,93,.,105,101
COCC(=O)Nc1ccc2c(c1)[C@H]1C[C@H](CC(=O)NCc3ccccc3)O[C@@H](CO)[C@H]1O2,/,/,.,/,.,.
CCCc1nnc(NC(=O)c2nc(S(=O)(=O)Cc3cccc(C)c3)ncc2Cl)s1,78,.,/,93,.,.
COc1ccc2c3c([nH]c2c1)[C@@H](CO)N(C(=O)c1ccc(F)cc1)CC31CCN(C(=O)CC2CC2)CC1,/,/,.,/,.,/
O=C(NC[C@@H]1CC[C@@H]2[C@@H](CN2Cc2cc(-c3ccccc3)on2)O1)c1ccc2c(c1)OCO2,/,/,.,/,/,/
CNC[C@@H]1Oc2ccc(NC(=O)NC(C)C)cc2CC(=O)N([C@H](C)CO)C[C@@H]1C,/,/,.,/,.,.
COc1cc(/C=C2/SC(=Nc3ccc(O)cc3)NC2=O)ccc1O,.,.,54,.,.,.
C[C@H]1CN([C@@H](C)CO)C(=O)Cc2cc(NS(=O)(=O)c3cn(C)cn3)ccc2O[C@@H]1CN(C)Cc1ccc(C(F)(F)F)cc1,/,/,.,/,.,.
O=C(COc1ccc(/C=N/NC(=O)c2cc3ccccc3o2)cc1Cl)Nc1ccccc1,95,.,/,.,/,/
O=C(O)C[C@@H]1C=C[C@@H](NC(=O)c2ccncc2)[C@H](CO)O1,/,/,.,/,.,.
CS(=O)(=O)N1CC2(C1)[C@@H](c1ccccc1)[C@H](CO)N2C(=O)C1CCC1,/,/,/,/,.,/
C[C@@H]1CN([C@H](C)CO)C(=O)c2cc(C#Cc3cccc(F)c3)cnc2O[C@H]1CN(C)C(=O)C1CCCCC1,/,/,.,/,.,/
CCCC#Cc1ccc(CC[C@H]2O[C@H]3CC[C@@H](CO)O[C@H]3C[C@H]2n2cc(C(C)(C)O)nn2)cc1,/,/,.,/,/,.
C[C@@H]1CCCCO[C@H](CN(C)Cc2ccc(C(F)(F)F)cc2)[C@@H](C)CN([C@H](C)CO)C(=O)c2cc(NC(=O)Nc3ccc4c(c3)OCO4)ccc2O1,/,/,.,/,.,.
CCCC(=O)OCCNc1cc(Sc2nccn2C)c2nonc2c1[N+](=O)[O-],101,.,/,95,.,.
O=C(C[C@H]1C[C@H]2c3cc(NC(=O)c4ccc5c(c4)OCO5)ccc3O[C@H]2[C@H](CO)O1)NCc1cccnc1,/,/,.,/,.,.
Cc1nn(-c2ccccc2)c(Cl)c1C(=O)N1CCN(c2ncnc3c2cnn3-c2ccccc2)CC1,.,52.9,/,.,/,/
COc1ccc(/C=C/c2ccc3ccccc3[n+]2C)cc1OC,.,.,/,92,/,/
Nc1nc(-c2ccc(NC(=O)c3ccco3)cc2)cs1,.,76,.,.,.,.
C[C@@H]1CCCCO[C@@H](CN(C)Cc2ccc(Cl)c(Cl)c2)[C@H](C)CN([C@@H](C)CO)C(=O)c2cc(NC(=O)CCC(F)(F)F)ccc2O1,/,/,.,/,.,88
